About 2,000 (36%) of roughly 5,500 compounds were called active. Not shown: some 18% with an inconclusive outcome. Rule as the data show it: active = normalized growth mostly below about 0.91 (no sharp cut-off); inconclusive = no clear call, values can overlap the other calls; inactive = mostly above about 0.92. Some of the results follow.
Assay: chemical genetic growth profiling, strain panel (AID 1159580);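 also: tested at 20 µM; growth read once vehicle control cultures reached saturation at 30 °C; 1 = growth at the plate median or of vehicle wells; lower values mean less growth of the strain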
Conditions: S. cerevisiae deletion strains, growth OD
[1] = locus YAL013W, strain DEP1, active compounds read low
[2] = locus YBR229C, strain ROT2, active compounds read low
[3] = locus YDL101C, strain DUN1, active compounds read low
[4] = locus YDR150W, strain NUM1, active compounds read low
[5] = locus YEL061C, strain CIN8, active compounds read low
[6] = locus YGR078C, strain PAC10, active compounds read low
[7] = locus YGR229C, strain SMI1, active compounds read low
[8] = locus YHR030C, strain SLT2, active compounds read low
[9] = locus YHR087W, strain rtc3, active compounds read low
[10] = locus YJR043C, strain POL32, active compounds read low
[11] = locus YJR075W, strain HOC1, active compounds read low
[12] = locus YLR039C, strain RIC1, active compounds read low
[13] = locus YLR058C, strain SHM2 (second series), active compounds read low
[14] = locus YLR085C, strain ARP6, active compounds read low
[15] = locus YLR262C, strain YPT6, active compounds read low
[16] = locus YML094W, strain GIM5, active compounds read low
[17] = locus YMR219W, strain ESC1, active compounds read low
[18] = locus YMR263W, strain SAP30, active compounds read low
[19] = locus YMR307W, strain GAS1, active compounds read low
[20] = locus YNL153C, strain GIM3, active compounds read low
[21] = locus YNL298W, strain CLA4 (second series), active compounds read low
[22] = locus YNL322C, strain KRE1, active compounds read low
[23] = locus YNR030W, strain Alg12, active compounds read low
[24] = locus YOL006C, strain TOP1, active compounds read low
[25] = locus YPL055C, strain LGE1, active compounds read low
[26] = locus YPL241C, strain CIN2, active compounds read low
[27] = locus YPR135W, strain CTF4, active compounds read low
[28] = locus YDL134C, strain PPH21, active compounds read low
[29] = locus YKL190W, strain CNB1, active compounds read low

Measured: normalized growth

Nc1nc(Sc2cc(-n3cccc3)c(Cl)cc2[N+](=O)[O-])n[nH]1
inactive: [1] 0.992 | [2] 1 | [3] 0.998 | [4] 0.997 | [5] 0.994 | [6] 0.995 | [7] 1 | [8] 0.972 | [9] 0.992 | [10] 0.996 | [11] 1.01 | [12] 0.973 | [13] 1 | [14] 0.972 | [15] 1 | [16] 0.983 | [17] 1 | [18] 1.01 | [19] 0.985 | [20] 0.995 | [21] 0.972 | [22] 1 | [23] 0.995 | [24] 1.02 | [25] 0.989 | [26] 0.936 | [27] 0.933

Cc1nc(C(F)(F)F)nc(Sc2n[nH]c(-c3cc(Cl)cc(Cl)c3)n2)c1C
active: [14] 1.25 [resistant]
inactive: [1] 1.03 | [2] 1.01 | locus YCL061C, strain MRC1, active compounds read low 1 | [3] 0.996 | [28] 1.01 | [4] 0.996 | [5] 0.985 | [6] 1.01 | [7] 1.01 | [8] 1.02 | [9] 1.03 | [10] 1.01 | [11] 1.02 | [29] 1 | [12] 1.07 | [13] 0.998 | [15] 1.02 | [16] 0.994 | [17] 1.02 | [18] 0.993 | [19] 0.988 | [20] 0.995 | [21] 0.966 | [22] 0.995 | [23] 0.974 | [25] 1.03 | [26] 1.07 | [27] 1.17

Nc1nc(Sc2ccc(C(F)(F)F)cc2[N+](=O)[O-])n[nH]1
inactive: [1] 0.988 | [2] 0.998 | [3] 1.02 | [4] 0.901 | [5] 1.02 | [6] 1.01 | [8] 1.03 | [9] 0.988 | [10] 1.01 | [11] 1.01 | [29] 1 | [12] 1.07 | [13] 1.01 | [14] 1.16 | [15] 1.03 | [16] 0.995 | [17] 1 | [18] 1.01 | [19] 1.24 | [20] 1.01 | [21] 1.01 | [22] 1 | [23] 0.999 | [24] 1.06 | [25] 0.872 | [26] 1.08 | [27] 0.892

O=[N+]([O-])c1cc(C(F)(F)F)ccc1Sc1ccc(Cl)cc1
inactive: [1] 1 | [2] 1.01 | [3] 1 | [28] 0.98 | [4] 0.957 | [5] 1.01 | [6] 1.01 | [8] 0.901 | [9] 1.01 | [10] 1 | [11] 1.02 | [29] 1.01 | [12] 0.928 | [13] 1 | [15] 0.967 | [16] 0.97 | [17] 1.01 | [18] 1.01 | [20] 1.02 | [21] 0.995 | [22] 0.996 | [23] 0.978 | [25] 1.04 | [26] 0.967 | [27] 0.97
active: [14] 0.757

Cn1c(Sc2ccc(C(F)(F)F)cc2[N+](=O)[O-])nnc1C(F)(F)F
inactive: [1] 1 | [2] 1.01 | [3] 1.02 | [4] 0.988 | [5] 1 | [6] 1.01 | [8] 1.04 | [9] 1 | [10] 1 | [11] 0.973 | [29] 1.01 | [12] 1.02 | [13] 1.01 | [14] 1.05 | [15] 1.01 | [16] 1.05 | [17] 0.996 | [18] 0.994 | locus YNL128W, strain TEP1, active compounds read low 0.994 | [20] 1 | [21] 0.993 | [22] 1 | [23] 1.02 | [24] 0.899 | [25] 1.01 | [26] 1.11 | [27] 1.05

From PubChem BioAssay AID1159580 (chemical genetic matrix, 2015)
